Results filed as inconclusive are left out. Activity calls are given as the source filed them. Unless noted, the call rests on the fitted dose curve; in most records, active means well fitted curve in the direction sought with a large enough effect in the repeat runs; inconclusive means weak or mixed curves; inactive means no such curve, though single readings can be large; an effect the other way counts as inactive or inconclusive.
Columns and labels:
[1] = qHTS assay to identify small molecule antagonists of the vitamin D receptor (VDR) signaling pathway - cell viability counter screen (AID 743225); further: nearly all actives have a fitted effect of over 50% in size
Summary of the method: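 Read-out: CellTiter-Glo luminescence measured 30 min after reagent addition at room temperature. Cells were VDR-bla HEK 293T exposed 16 h at 37C, 5% CO2, to compound with 3 nM final calcitriol agonist.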

[2] = qHTS assay to identify small molecule agonists of the NFkB signaling pathway - cell viability counter screen (AID 1159515; calls by dose curve; further: series mostly up to about 61 µM; nearly all actives have a fitted effect of over 55% in size)
Summary of the method: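 Counter screen run alongside the NFkB-bla agonist assay: ME-180 reporter cells exposed to compounds for 5 hr, then lysed with CellTiter-Glo in the same wells. Luminescence, read after 30 min, reflects viable cells.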

[3] = qHTS assay to identify small molecule agonists of the endoplasmic reticulum stress response signaling pathway (AID 1159516; active means well fitted activation curve with a large enough effect in the signal ratio in the repeat runs, not every such curve was filed as active; the % refers to the signal ratio)
Summary of the method: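 For this screen, HeLa cells stably carrying beta-lactamase under the ER stress response element received test compounds, positive controls or DMSO for 5 hr at 37 C; B/G FRET substrate was then added and dual-wavelength emission recorded.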

[4] = qHTS assay to identify small molecule agonists of the endoplasmic reticulum stress response signaling pathway - cell viability counter screen (AID 1159517; calls by dose curve; further: series mostly up to about 61 µM; nearly all actives have a fitted effect of over 50% in size)
Summary of the method: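 Steps: seed 1,500 ESRE-bla HeLa cells per well; incubate overnight at 37 C, 5% CO2; add compounds in DMSO for 5 hr; run FRET substrate 2 hr RT; add CellTiter-Glo, wait 30 min, read luminescence.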

[5] = qHTS assay to identify small molecule antagonists of the retinoid-related orphan receptor gamma (ROR-gamma) signaling pathway - cell viability counter screen (AID 1159520); further: nearly all actives have a fitted effect of over 50% in size; further: potency means the concentration at half of the fitted maximal effect
Summary of the method: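 Tet-on ROR gamma CHO cells were given compounds for 2 hr, then doxycycline hyclate at 1 uM final, and incubated 16 hr at 37 C. Viability was measured as ATP content by CellTiter-Glo luminescence.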

[6] = qHTS assay to identify small molecule agonists of the AP-1 signaling pathway - cell viability counter screen (AID 1159525; calls by dose curve; further: nearly all actives have a fitted effect of over 55% in size)
Summary of the method: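 Same-well cytotoxicity counter screen of the Tox21 10K library in ME-180 cells. The readout is ATP-dependent luminescence after 5 h compound treatment. Data are normalised to DMSO and tetra n-octyl ammonium bromide controls.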

[7] = qHTS assay to identify small molecule agonists of the AP-1 signaling pathway (AID 1159526; calls by dose curve)
[8] = qHTS assay to identify small molecule agonists of the RXR signaling pathway - cell viability counter screen (AID 1159529); further: series mostly up to about 77 µM; nearly all actives have a fitted effect of over 50% in size
Summary of the method: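 HEK 293T RXRa-bla cells, 2% CS-FBS; 5 h settle; cpd 16 h 37 C, 5% CO2; CellTiter-Glo 30 min RT, luminescence. Tetraoctyl ammonium bromide as positive control.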

[9] = qHTS assay to identify small molecule antagonists of the retinoid acid receptor (RAR) signaling pathway - cell viability counter screen (AID 1159551); further: nearly all actives have a fitted effect of over 35% in size; further: potency means the concentration at half of the fitted maximal effect
Summary of the method: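 Measured by luminescent ATP detection, viability reflects C3RL4 cells treated 6 h at 37 C with test chemicals in the presence of 1 uM (final) retinol.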

[10] = qHTS assay to identify small molecule antagonists of the retinoic acid receptor (RAR) signaling pathway (AID 1159552; further: nearly all actives have a fitted effect of over 50% in size)
Summary of the method: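 Cells of the C3RL4 line were seeded, incubated overnight, then dosed with compounds in DMSO followed immediately by retinol (1 uM final). Six hours later luciferase detection reagent went in; signal was measured after 30 min at RT.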

[11] = qHTS assay to identify small molecule agonists of the retinoic acid receptor (RAR) signaling pathway (AID 1159553)
Summary of the method: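 6 hr compound exposure (DMSO vehicle) of overnight-plated C3RL4 RARE-luc cells at 37 C; luminescence quantified after 30 min RT with luciferase reagent.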

[12] = qHTS assay to identify small molecule antagonists of the estrogen related receptor (ERR) signaling pathway from Tox21 library - cell viability counter screen (AID 1224834); further: nearly all actives have a fitted effect of over 30% in size; further: potency means the concentration at half of the fitted maximal effect
Summary of the method: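 Seeded ERR cells were rested 6 h at 37 C/5% CO2 before compounds, positive and negative controls or DMSO were added. Incubation continued for 17.5 h, and viability was then quantified by CellTiter-Fluor fluorescence.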

[13] = target: Retinoic acid receptor RXR-alpha (Homo sapiens) (UniProt P19793); assay: qHTS assay to identify small molecule agonists of the RXR signaling pathway (AID 1159527; calls by dose curve; further: nearly all actives have a fitted effect of over 35% in size; further: potency means the concentration at half of the fitted maximal effect)
Summary of the method: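 Read-out: beta-lactamase FRET ratio (405 nm excitation, 460 and 530 nm emission) after 2 hr substrate loading at room temperature. Cells were RXR-alpha-UAS-bla HEK 293T treated with compounds for 16 hr in 2% charcoal-stripped FBS medium.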

Measured: Potency

Chain of Retinoic acid receptor RXR-alpha (Homo sapiens) (P19793 whole entry, looked up): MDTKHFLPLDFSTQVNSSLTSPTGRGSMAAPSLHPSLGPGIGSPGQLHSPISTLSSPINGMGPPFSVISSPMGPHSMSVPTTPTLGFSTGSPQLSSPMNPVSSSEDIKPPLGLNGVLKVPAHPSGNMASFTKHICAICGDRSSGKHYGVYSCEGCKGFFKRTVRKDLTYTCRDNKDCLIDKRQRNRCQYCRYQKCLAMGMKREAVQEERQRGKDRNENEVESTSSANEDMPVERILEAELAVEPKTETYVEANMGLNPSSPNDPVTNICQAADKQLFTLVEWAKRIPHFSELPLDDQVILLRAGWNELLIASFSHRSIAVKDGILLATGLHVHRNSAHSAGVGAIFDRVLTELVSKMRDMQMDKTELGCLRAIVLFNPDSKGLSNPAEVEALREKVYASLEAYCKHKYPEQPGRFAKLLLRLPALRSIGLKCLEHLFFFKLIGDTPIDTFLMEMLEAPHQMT

CCO[C@H](Cc1ccc(OCCc2ccc(OS(C)(=O)=O)cc2)cc1)C(=O)O
inactive: [1] | [2] | [3] | [4] | [5] | [6] | [7] | [8] | [9] | [10] | [11] | [12]

CC1=CCCC(C)(C)C12CCC(C)O2 (configuration not stated)
inactive: [1] | [2] | [3] | [4] | [5] | [6] | [7] | [13] | [12]

NCC(=O)CCC(=O)O
inactive: [1] | [2] | [3] | [4] | [5] | [6] | [7] | [13] | [8] | [12]

CCOC(=O)COC(=O)c1cc(Oc2ccc(C(F)(F)F)cc2Cl)ccc1[N+](=O)[O-]
active: [13] 24.5 µM
inactive: [1] | [2] | [3] | [4] | [5] | [6] | [7] | [8] | [11]

Nc1ccc(N)c2c1C(=O)c1ccccc1C2=O
active: [5] 21.7 µM | [9] 30.6 µM | [12] 15.4 µM
inactive: [1] | [2] | [3] | [4] | [6] | [7] | [13] | [10]

O=C1c2ccccc2S(=O)(=O)N1CCCCN1CCN(c2ncccn2)CC1
inactive: [1] | [2] | [3] | [4] | [5] | [6] | [7] | [8] | [9] | [10] | [12]

COc1cccc(N(C)C(=S)Oc2ccc3c(c2)CCCC3)n1
inactive: [1] | [2] | [3] | [4] | [5] | [6] | [7] | [8] | [9] | [10] | [12]

C[N+]1(C)CCC(OC(=O)C(O)(c2ccccc2)C2CCCC2)C1 (configuration not stated)
inactive: [1] | [2] | [3] | [4] | [5] | [6] | [7] | [8] | [9] | [11] | [12]

ClCCOCCOCCCl
inactive: [1] | [2] | [3] | [4] | [5] | [6] | [7] | [13] | [8] | [10] | [11] | [12]

Cc1cccc(C)c1NC(=O)CN(CC(=O)O)CC(=O)O
inactive: [1] | [2] | [3] | [4] | [5] | [6] | [7] | [13] | [8] | [12]

O=[N+]([O-])c1ccc2[nH]ncc2c1
inactive: [1] | [2] | [3] | [4] | [5] | [6] | [7] | [13] | [8] | [10] | [11] | [12]

O=C(O)c1nc(Cl)c(Cl)c(Cl)c1Cl
inactive: [2] | [3] | [4] | [5] | [6] | [7] | [8] | [9] | [10] | [11] | [12]

CCOc1ccc(N=Nc2ccc(/C=C/c3ccc(N=Nc4ccc(OCC)cc4)cc3S(=O)(=O)O)c(S(=O)(=O)O)c2)cc1
inactive: [1] | [2] | [3] | [4] | [5] | [6] | [7] | [8] | [9] | [10] | [11]
active: [12] 24 µM

COc1ccnc(CS(=O)c2nc3ccc(OC(F)F)cc3[nH]2)c1OC (configuration not stated)
inactive: [1] | [2] | [3] | [4] | [5] | [6] | [7] | [13] | [8] | [9] | [12]

O=[N+]([O-])c1ccc(NCCO)c(OCCO)c1
inactive: [1] | [2] | [3] | [4] | [5] | [6] | [7] | [13] | [8] | [9]
active: [12] 30.7 µM

CCCCNc1ccc(C(=O)OCCOCCOCCOCCOCCOCCOCCOCCOCCOC)cc1
inactive: [1] | [2] | [3] | [4] | [5] | [6] | [7] | [13] | [9] | [12]

CCOc1ccc(O)cc1
inactive: [2] | [3] | [4] | [5] | [6] | [7] | [13] | [8] | [10] | [12]

CC(=O)[O][Al][O]C(C)=O
inactive: [1] | [2] | [3] | [4] | [5] | [6] | [7] | [8] | [9] | [11] | [12]

C=C1[C@H]2CC[C@@H]3[C@H]2C(C)(C)CCC[C@]13C
inactive: [1] | [2] | [3] | [4] | [5] | [6] | [7] | [13] | [8] | [10] | [11] | [12]

Reference: PubChem BioAssay (Tox21)
